The values below come from PubChem BioAssay.

Test [1] can be described thus: compounds binding Alexa647 anti-His antibody – biochemical, small-molecule microarray, 635 nm fluorescence, artefact control for SMM control protein annotation, primary screen (AID 1128).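 Note: score merges feature fluorescence with signal-to-noise for each printed compound spot.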 Particulars: higher = more signal.
Test [2] concerns Human papillomavirus type 1a E7 protein (residues 1-88). The experiment in a line: HPV1a E7 small-molecule binders, primary screen, biochemical, small-molecule microarray, residues 1-88, 635 nm (AID 1129). The settings on record: small-molecule microarray binding, fluorescence 635 nm; higher = more signal.
For test [3], the target named is Focal adhesion kinase 1 (Homo sapiens) (UniProt Q05397). Description: PTK2 protein binding on printed compound slides – biochemical, small-molecule microarray, 635/667 nm fluorescence, BSA, DTT, primary screen (AID 1130).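 Note: composite of spot emission at 667 nm and signal to noise over triplicate slides.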 Particulars: 635 nm fluorescence, higher = more signal.
For test [4], the system named is Fibrinogen (Alexa647-labelled). The experiment in a line: Alexa647-fibrinogen binding to printed small molecules – biochemical, small-molecule microarray, 635/667 nm fluorescence, artefact control for SMM control-protein annotation, profiling panel (AID 1131).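 Note: z-score merges 667 nm fluorescence with per-spot signal-to-noise over triplicate slides.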 The settings on record: fibrinogen-A647 binding fluorescence, higher = more signal.
For test [5], the target named is Follistatin (Homo sapiens) (UniProt P19883). Description: FST protein binding to printed compounds – biochemical, small-molecule microarray, 635/667 nm fluorescence, primary screen (AID 1132). Particulars: 635 nm fluorescence, higher = more signal.
The target of test [6] is Fibroblast growth factor 2 (Homo sapiens) (UniProt P09038). Description: basic fibroblast growth factor binding to printed compounds – biochemical, small-molecule microarray, 635/667 nm fluorescence, primary screen (AID 1133). The settings on record: FGF2, fluorescence 635/667, higher = more signal.
Test [7] in a line: JC-1 mitochondrial potential readout, lung cancer cells – cell-based, A549, JC-1 fluorescence, basal, 24 h, 100 nL, profiling panel (AID 1138).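 Note: A549 lung adenocarcinoma cells under basal conditions with no added stimulus; test concentration not given here.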 Particulars: higher = more signal.
For a further test, the system named is Lefty1. The experiment in a line: Lefty1 protein binding to printed compounds – biochemical, small-molecule microarray, 635/667 nm fluorescence, primary screen (AID 1139). The settings on record: fluorescence 635/667, higher = more signal.
For test [8], the system named is wheat germ agglutinin (Triticum aestivum), Alexa647-labelled. Description: Alexa647-WGA lectin binding to printed small molecules – biochemical, small-molecule microarray, 635/667 nm fluorescence, artefact control for SMM control-protein annotation, profiling panel (AID 1140).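 Note: score merges 667 nm feature emission with signal to noise over triplicate slides.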 The settings on record: WGA-A647 binding, 635 nm fluorescence, higher = more signal.
Test [9] has as its target Luciferin 4-monooxygenase (Photinus pyralis) (UniProt P08659). Description: inhibition of purified Photinus pyralis luciferase – biochemical, luminescence, purified enzyme, 2006 set, primary screen (AID 1141).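 Note: cell-free assay with purified firefly luciferase at 100 ng per well in PBS; test concentration not given here.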 Particulars: purified firefly luciferase, SteadyGlo luminescence, 30 min; higher = more signal, called active from +8 up or from −8 down.
Test [10] deals with Wnt5a (protein binding on small-molecule microarray). The experiment in a line: small molecules binding Wnt5a protein – biophysical, small-molecule microarray, 635/667 nm fluorescence, primary screen (AID 1142).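 Note: fluorescence read at 667 nm with signal to noise per printed feature.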 The settings on record: 635 nm fluorescence, higher = more signal.
Test [11] can be described thus: ATP-based viability of Huh7 replicon cells – cell-based, CellTiter-Glo luminescence, basal, 48 h, cytotoxicity control for HCV replication inhibitor project, primary screen (AID 1143).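 Note: Huh7 hepatoma cells carrying a hepatitis C replication reporter with no stimulus; test concentration not given here.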 The settings on record: higher = more signal, called active from +8 up or from −8 down.
Test [12] can be described thus: Pseudomonas biofilm growth suppression – PAO1 strain, BacTiter-Glo luminescence, LB-PBS, primary screen (AID 1144). Particulars: P. aeruginosa PAO1 biofilm, 12 h, higher = more signal.
The nature of test [13]: basal CRE-LacZ reporter activity in PC12 – cell-based, unstimulated, primary screen (AID 1145). The settings on record: no forskolin, luminescence, 4.5 h, higher = more signal, called active from +8 up or from −8 down.
Test [14] is described as follows: forskolin-driven CRE-LacZ activity in PC12 – cell-based, CRE-LacZ reporter, forskolin-stimulated, primary screen (AID 1146).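 Note: PC12 cells with 6xCRE LacZ reporter stimulated by forskolin 10 µM; beta-galactosidase reporter signal reflecting CREB driven transcription.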 Particulars: luminescence, 4.5 h, higher = more signal, called active from +8 up or from −8 down.
Test [15] addresses Streptavidin (Streptomyces avidinii) (UniProt P22629). The experiment in a line: compounds binding control protein streptavidin – biophysical, small-molecule microarray, 635/667 nm fluorescence, artefact control for SMM compound annotation, primary screen (AID 1147).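 Note: signal reflects streptavidin binding to arrayed compounds as a control protein.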 Particulars: higher = more signal.
The nature of test [16]: probe aInhba binding on compound microarray – biochemical, small-molecule microarray, 635/667 nm fluorescence, primary screen (AID 1148).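 Note: score merges 667nm spot fluorescence with signal-to-noise for antibody binding to printed compounds.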 Particulars: higher = more signal.
For test [17], the target named is Torsin-1A (Homo sapiens) (UniProt O14656). The experiment in a line: TOR1A wild-type binding on microarray – cell lysate, small-molecule microarray, lysate, 635/667 nm, primary screen (AID 1149). Particulars: COS7 hTOR1A-WT lysate, 635 nm fluorescence, higher = more signal.
For test [18] the target is unchanged. Description: torsin A mutant lysate binding on microarrays – cell lysate, small-molecule microarray, COS7 lysate, 635/667 nm fluorescence, primary screen (AID 1150).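 Note: score pools 667 nm emission and signal to noise measuring lysate protein binding.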 The settings on record: COS7 hTOR1A mutant lysate, 635 nm fluorescence, higher = more signal.
Test [19] has as its system Sonic hedgehog protein (Shh). The experiment in a line: Sonic hedgehog microarray binding compounds – biochemical, small-molecule microarray, 635/667 nm fluorescence, primary screen (AID 1151).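 Note: Shh protein binding to compounds spotted on small-molecule microarray slides; score combines spot fluorescence intensity with signal-to-noise across triplicate slides.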 The settings on record: 635 nm fluorescence, higher = more signal.

Calls of active or inactive are those of the source. Unless noted, the rule behind the calls is not given here.

Streptavidin (Streptomyces avidinii), sequence (P22629 whole entry, looked up): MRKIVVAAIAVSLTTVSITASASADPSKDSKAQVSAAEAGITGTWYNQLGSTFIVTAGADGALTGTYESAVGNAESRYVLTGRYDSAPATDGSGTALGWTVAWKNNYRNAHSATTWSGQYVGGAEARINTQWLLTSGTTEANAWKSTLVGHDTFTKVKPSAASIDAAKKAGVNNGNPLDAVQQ
Torsin-1A (Homo sapiens), sequence (O14656 whole entry, looked up): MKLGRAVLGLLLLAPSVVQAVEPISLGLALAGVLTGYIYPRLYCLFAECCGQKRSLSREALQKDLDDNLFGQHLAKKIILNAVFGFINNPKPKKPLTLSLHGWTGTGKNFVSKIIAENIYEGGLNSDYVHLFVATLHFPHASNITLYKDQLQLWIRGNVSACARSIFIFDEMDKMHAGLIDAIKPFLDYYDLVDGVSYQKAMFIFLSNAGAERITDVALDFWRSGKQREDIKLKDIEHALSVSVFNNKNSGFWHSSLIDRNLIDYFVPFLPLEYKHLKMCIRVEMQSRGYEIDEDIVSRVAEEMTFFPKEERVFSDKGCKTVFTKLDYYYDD
Follistatin (Homo sapiens), sequence (P19883 whole entry, looked up): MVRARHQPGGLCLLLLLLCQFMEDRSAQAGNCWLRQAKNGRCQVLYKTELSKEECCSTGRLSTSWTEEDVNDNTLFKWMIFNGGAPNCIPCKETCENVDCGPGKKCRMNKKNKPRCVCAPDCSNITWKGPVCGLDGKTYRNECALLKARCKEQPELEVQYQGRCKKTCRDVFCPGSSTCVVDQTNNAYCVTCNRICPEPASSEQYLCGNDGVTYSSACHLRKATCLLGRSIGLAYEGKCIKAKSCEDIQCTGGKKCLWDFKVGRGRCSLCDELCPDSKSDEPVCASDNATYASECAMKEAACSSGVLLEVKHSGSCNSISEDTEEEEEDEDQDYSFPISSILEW
Focal adhesion kinase 1 (Homo sapiens), sequence (Q05397 whole entry, looked up): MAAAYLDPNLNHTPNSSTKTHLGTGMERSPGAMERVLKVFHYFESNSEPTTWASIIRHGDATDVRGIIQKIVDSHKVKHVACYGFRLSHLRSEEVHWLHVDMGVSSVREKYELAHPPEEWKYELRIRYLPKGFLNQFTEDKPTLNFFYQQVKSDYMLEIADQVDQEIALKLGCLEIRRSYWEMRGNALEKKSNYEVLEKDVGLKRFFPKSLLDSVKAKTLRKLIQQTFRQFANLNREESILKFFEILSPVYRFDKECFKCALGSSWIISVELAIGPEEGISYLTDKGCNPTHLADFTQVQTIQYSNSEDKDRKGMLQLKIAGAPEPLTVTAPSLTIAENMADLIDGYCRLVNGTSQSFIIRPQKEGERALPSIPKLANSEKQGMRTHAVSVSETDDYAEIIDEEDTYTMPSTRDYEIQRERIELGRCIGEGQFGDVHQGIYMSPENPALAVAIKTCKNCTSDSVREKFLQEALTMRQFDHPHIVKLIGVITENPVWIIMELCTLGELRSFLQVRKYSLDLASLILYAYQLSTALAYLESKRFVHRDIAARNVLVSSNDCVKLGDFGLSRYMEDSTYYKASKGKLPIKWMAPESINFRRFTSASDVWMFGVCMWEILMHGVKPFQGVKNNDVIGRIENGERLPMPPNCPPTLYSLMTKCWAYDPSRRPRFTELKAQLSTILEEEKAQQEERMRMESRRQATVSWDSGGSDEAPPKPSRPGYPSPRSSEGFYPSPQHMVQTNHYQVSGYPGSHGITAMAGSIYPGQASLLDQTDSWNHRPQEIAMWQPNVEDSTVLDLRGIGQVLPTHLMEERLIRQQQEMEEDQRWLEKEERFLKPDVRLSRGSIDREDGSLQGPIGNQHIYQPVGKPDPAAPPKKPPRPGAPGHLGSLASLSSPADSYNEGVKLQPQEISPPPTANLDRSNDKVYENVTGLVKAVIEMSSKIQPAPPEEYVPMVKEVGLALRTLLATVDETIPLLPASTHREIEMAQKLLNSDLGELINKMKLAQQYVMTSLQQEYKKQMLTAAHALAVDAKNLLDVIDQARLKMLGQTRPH
Luciferin 4-monooxygenase (Photinus pyralis), sequence (P08659 whole entry, looked up): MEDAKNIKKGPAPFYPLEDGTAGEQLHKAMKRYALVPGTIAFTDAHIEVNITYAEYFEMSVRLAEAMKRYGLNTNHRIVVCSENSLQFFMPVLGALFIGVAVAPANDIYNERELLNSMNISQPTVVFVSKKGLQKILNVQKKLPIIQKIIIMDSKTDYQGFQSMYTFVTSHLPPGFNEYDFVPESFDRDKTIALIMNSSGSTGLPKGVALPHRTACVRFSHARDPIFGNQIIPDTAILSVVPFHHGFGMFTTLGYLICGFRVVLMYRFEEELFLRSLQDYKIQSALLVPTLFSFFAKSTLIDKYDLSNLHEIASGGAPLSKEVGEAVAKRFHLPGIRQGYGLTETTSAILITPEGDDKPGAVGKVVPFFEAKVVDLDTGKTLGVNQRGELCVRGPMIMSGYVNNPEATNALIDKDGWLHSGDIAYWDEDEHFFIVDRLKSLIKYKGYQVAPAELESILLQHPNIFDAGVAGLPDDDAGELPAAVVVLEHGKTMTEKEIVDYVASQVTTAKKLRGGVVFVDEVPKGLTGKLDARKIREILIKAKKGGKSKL
Fibroblast growth factor 2 (Homo sapiens), sequence (P09038 whole entry, looked up): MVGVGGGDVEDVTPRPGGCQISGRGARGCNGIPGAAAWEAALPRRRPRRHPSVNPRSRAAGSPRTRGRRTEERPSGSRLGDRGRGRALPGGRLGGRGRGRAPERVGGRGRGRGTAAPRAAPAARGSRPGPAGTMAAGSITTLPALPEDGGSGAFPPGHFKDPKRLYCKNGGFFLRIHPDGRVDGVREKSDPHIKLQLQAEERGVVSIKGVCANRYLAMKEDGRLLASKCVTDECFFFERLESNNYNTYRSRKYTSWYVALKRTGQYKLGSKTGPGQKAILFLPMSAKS

Turning to `O=C(NN=C1C[C@@H](O)[C@@H](O)[C@@H]2[C@@H]3C(=O)N(c4cccc(Oc5ccccc5)c4)C(=O)[C@@H]3CC[C@@H]12)OCc1ccccc1`, the composite z-score was -0.0621 in test [1]; 0.0508 in [2]; 0.0623 in test [3]; 0.81 in [4]; -0.0636 in test [5]; -0.0953 in [6]. The composite z-score with Lefty1 is 0.211; in [8], 0.764; in test [10], -0.0255; in test [15], 0.504; in test [16] it was -0.183; with Torsin-1A (Homo sapiens) [17], 0.212. Moreover, the values for the composite z-score (in the test with Torsin-1A (Homo sapiens) [18]; in [19]) were 0.31 and -0.376, respectively. Also, the z-score in [7] is -0.0675; in test [9], 0.663 (inactive); in test [11], -0.033 (inactive); in test [12], -0.0198 (inactive); in test [13], 1.6 (inactive); in test [14], -0.227 (inactive).

For the compound `O=C1[C@H]2[C@H]3[C@H](O)[C@H](O)CC(=NOCc4ccccc4)[C@H]3CC[C@H]2C(=O)N1c1cccc(Oc2ccccc2)c1`, the composite z-score is 0.623 in [1]; 1.09 in test [2]; 0.333 in test [3]; 0.796 in test [4]; 0.663 in [5]; 1.23 in test [6]. Besides, the composite z-score in the test with Lefty1 amounted to 0.772; in test [8], 0.623; in [10] it was 0.242; in test [15], 0.293; in test [16], 0.0108; with Torsin-1A (Homo sapiens) [17], 0.294. In addition, the composite z-score with Torsin-1A (Homo sapiens) [18] turned out to be 0.363; in [19], 1.24. In addition, the z-score is 0.12 in test [7]; 0.549 (inactive) in [9]; -2.26 (inactive) in test [11]; 0.768 (inactive) in [12]; -0.384 (inactive) in test [13]; -0.271 (inactive) in test [14].

Regarding `O=C(CS)NCCCCCNC(=O)[C@H]1C[C@H]2C(=O)N3CCC[C@H]3C(=O)N2[C@H]1c1cccc(OCCO)c1`, the composite z-score in [1] was determined as 3.13; in test [2], 1.11; in [3], 2.11; in [4], 0.65; in [5] it was 1.45; in test [6] it was 1.92. For the same compound, the composite z-score is 1.65 in the test on Lefty1; 0.777 in test [8]; 0.76 in test [10]; 0.0654 in test [15]; -0.016 in test [16]; 0.581 in the test with Torsin-1A (Homo sapiens) [17]. The results for the composite z-score (with Torsin-1A (Homo sapiens) [18]; in [19]) were 0.751 and 1.99, respectively. Also, the z-score in test [7] was 0.509; in [9] it was -1.22 (inactive); in test [11] it was 0.0319 (inactive); in test [12], 0.162 (inactive); in [13], -0.126 (inactive); in test [14] it was 0.899 (inactive).

`COC(=O)[C@H](C)NC(=O)CCC1CC(OC(=O)NCc2ccc3c(c2)OCO3)CC2(CCCC(COC(=O)NCCOc3ccccc3)O2)O1` (stereo not given in full): the composite z-score in test [1] came to 0.486; in test [2], 1.15; in [3], 0.0281; in test [4], 0.59; in test [5], 0.463; in [6], 1.09. The composite z-score in the test with Lefty1 is 0.735; in [8] it was 0.262; in test [10] it was 0.12; in [15], 0.607; in test [16] it was -0.128; in the test with Torsin-1A (Homo sapiens) [17], 0.248. Also, the composite z-score in the test with Torsin-1A (Homo sapiens) [18] is 0.492; in test [19], 1.67. Besides, the z-score in [7] was 1.09; in test [9], -0.314 (inactive); in test [11], -1.55 (inactive); in test [12], -1.53 (inactive); in test [13], -0.349 (inactive); in test [14], -0.422 (inactive).

For `COC(=O)[C@@]1(Cc2ccc(OC)cc2)[C@H]2c3cc(C(=O)N4CCCC4)n(Cc4cc(F)c(F)c(F)c4)c3C[C@H]2CN1C(=O)c1ccccc1`, the composite z-score in test [1] was 2.21; in test [2], 1.26; in [3], 0.59; in test [4], 1.02; in test [5], 1.19; in test [6], -0.149. The composite z-score with Lefty1 was -0.551; in [8], 1.31; in [10], 2.29; in [15], 2.6; in test [16], 1.87; in the test with Torsin-1A (Homo sapiens) [17], 0.188. In addition, the composite z-score with Torsin-1A (Homo sapiens) [18] was 0.538; in test [19], -0.241. The z-score was 0.649 in test [7]; 1.95 (inactive) in test [9]; -3.23 (inactive) in test [11]; 0.112 (inactive) in test [12]; 0.0041 (inactive) in test [13]; 0.589 (inactive) in [14].
